Among all 310,000 compounds or so, about 14,000 (4.5%) showed an effect of 50% or more. The effect is printed as a negative number. Many of the other results were omitted from the sample, so strong results are more common in it than they were.
What follows are molecules tested against human ether-à-go-go-related gene (hERG) potassium channel (human, UniProt Q12809) (assay: primary screen, population patch clamp on CHO cells stably expressing hERG; higher = less effect of the substance).
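Also: peak tail current of the secondary pulse compared with the same well before compound.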

Chain of human ether-à-go-go-related gene (hERG) potassium channel (Q12809 whole entry, looked up): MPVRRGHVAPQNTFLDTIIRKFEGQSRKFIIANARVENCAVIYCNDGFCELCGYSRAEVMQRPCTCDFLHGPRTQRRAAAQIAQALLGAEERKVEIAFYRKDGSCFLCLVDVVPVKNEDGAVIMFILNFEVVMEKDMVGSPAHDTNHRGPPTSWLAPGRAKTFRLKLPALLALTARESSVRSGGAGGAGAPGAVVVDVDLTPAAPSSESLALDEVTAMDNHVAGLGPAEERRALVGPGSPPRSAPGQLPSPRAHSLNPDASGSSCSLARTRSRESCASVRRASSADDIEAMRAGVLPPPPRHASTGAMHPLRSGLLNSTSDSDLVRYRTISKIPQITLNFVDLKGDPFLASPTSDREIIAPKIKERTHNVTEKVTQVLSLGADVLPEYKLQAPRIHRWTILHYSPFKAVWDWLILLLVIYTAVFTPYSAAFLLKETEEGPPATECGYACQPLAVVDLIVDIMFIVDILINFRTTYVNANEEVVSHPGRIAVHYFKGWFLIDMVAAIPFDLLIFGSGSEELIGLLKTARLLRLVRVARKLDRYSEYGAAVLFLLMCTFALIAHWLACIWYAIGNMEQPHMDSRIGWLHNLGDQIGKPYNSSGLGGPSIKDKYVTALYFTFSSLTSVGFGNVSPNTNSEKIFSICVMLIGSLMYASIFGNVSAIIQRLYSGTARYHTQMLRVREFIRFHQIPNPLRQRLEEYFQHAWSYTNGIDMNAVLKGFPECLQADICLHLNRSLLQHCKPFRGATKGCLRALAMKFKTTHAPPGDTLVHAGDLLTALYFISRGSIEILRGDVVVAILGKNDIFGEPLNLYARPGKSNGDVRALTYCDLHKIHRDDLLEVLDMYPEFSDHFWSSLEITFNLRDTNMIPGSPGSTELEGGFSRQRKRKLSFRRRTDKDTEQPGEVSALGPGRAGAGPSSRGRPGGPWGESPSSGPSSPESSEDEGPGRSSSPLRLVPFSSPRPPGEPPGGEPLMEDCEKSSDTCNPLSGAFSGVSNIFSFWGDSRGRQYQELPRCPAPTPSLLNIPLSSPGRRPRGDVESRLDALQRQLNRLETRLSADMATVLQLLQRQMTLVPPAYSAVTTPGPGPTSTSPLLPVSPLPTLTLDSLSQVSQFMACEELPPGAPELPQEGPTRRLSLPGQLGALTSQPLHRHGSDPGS

Row | Structure (SMILES) | hERG current change (%, negative = inhibition) at 10uM [%]
1 | O=C(CNC(=O)c1ccc(Oc2ccccc2)cc1)OCc1ccc(Br)cc1 | -0.714
2 | O=[N+]([O-])c1ccccc1Sc1nccn1Cc1ccccc1 | -21.6
3 | Cc1cccc(C)c1-n1ncc(C(=O)NC2CCCC2)c1C1CCNCC1 | 18.9
4 | O=C(Nc1cccc(Cl)c1)N1CCOCC1 | 20
5 | CCCCOC(=O)Cn1c(=N)n(CCN2CCOCC2)c2ccccc21.Cl | -36.3
6 | Cl.Oc1ccccc1Nc1nc(NCC2CCCO2)c2ccccc2n1 (centres unmarked) | -67.5
7 | COc1ccc(CN(Cc2cccnc2)S(=O)(=O)c2ccc(-n3cnnn3)c(OC)c2)cc1 | -46.7
8 | CCOC(=O)Cc1csc(NC(=O)/C=C/c2ccc(Cl)cc2)n1 | -9.29
9 | CN1CCCN(C(=O)COc2cccc(C(F)(F)F)c2)CC1 | -0.603
10 | COc1ccccc1N1CCN(CCN2C(=O)C3CCCCN3C2=O)CC1 (centres unmarked) | 4.39
11 | C=CCNc1nc(-c2c(C)nc3sccn23)cs1 | -10.1
12 | CC(C)c1onc(C(=O)N2CCN(c3ccccc3)CC2)c1[N+](=O)[O-] | 14.1
13 | Cc1cc(C)c(CN2CCC(n3nccc3NC(=O)C3CCCC3)CC2)cc1C | -70.7
14 | O=C(O)CC(NC(=O)C(c1ccccc1)c1ccccc1)c1cccc([N+](=O)[O-])c1 (centres unmarked) | 2.05
15 | CC1Cc2ccccc2N1c1ncnc(N)c1[N+](=O)[O-] (centres unmarked) | -24.2
16 | CN1CCN(S(=O)(=O)c2ccc3c4c(cccc24)C(=O)N3)CC1 | -0.59
17 | COc1ccc(CNc2cc(C)nc3ccc(OC)cc23)cc1 | -72.8
18 | CCC(=O)c1ccc(N2CCN(C(=O)c3ccc(F)cc3)CC2)c(F)c1 | -60
19 | OCCCn1c(CCNc2nc(-c3ccc(F)cc3)cs2)nc2cc(C(F)(F)F)ccc21 | -32.3
20 | COc1ccc(NC(=O)C2CCN(C(=O)[C@@H]3Cc4ccccc4CN3)CC2)cc1 | -38.2
21 | O=C(Nc1cc(F)cc(F)c1)c1ccc(NCCc2ccccc2)c([N+](=O)[O-])c1 | 3.74
22 | Nc1nc(COC(=O)C2CC(=O)N(Cc3ccccc3Cl)C2)nc(Nc2ccccc2)n1 (centres unmarked) | -55.6

Row | Structure (SMILES) | hERG current change (%, negative = inhibition) at 10uM [%]
23 | Cc1[nH]nc(-c2ccc(OCc3cnn(-c4ccccc4)c3)c(C)c2O)c1Oc1ccccc1 | 12
24 | O=C(O)C(=O)O.c1ccc(CN2CCC(N3CCC(N4CCCCCC4)CC3)CC2)cc1 | 16.5
25 | CCCNC(=O)c1onc(CSc2ccc(F)cc2)c1C(=O)NCCC | 5.35
26 | COc1ccccc1N1CCN(C(=O)CCC(=O)N2CCN(c3ccc(F)cc3)CC2)CC1 | -17
27 | COc1ccccc1C(=O)Nc1ccc2nc3n(c(=O)c2c1)CCCC3 | -36.3
28 | CCc1ccccc1NC(=O)CN1CCN(C(=O)CNC(=O)Cc2cccc3ccccc23)CC1 | -59.6
29 | O=Cc1coc2ccc3ccccc3c2c1=O | 14.5
30 | Cc1c(CC(=O)O)c(=O)oc2cc(OCc3nn[nH]n3)ccc12 | -0.585
31 | COc1ccc(NC(=O)CN2CCN(CC(=O)Nc3ccc(OC)c(OC)c3)CC2)cc1 | -74.6
32 | O=C1CCCN1c1ccc(S(=O)(=O)N2CCN(c3ccccc3)CC2)cc1 | 16.3
33 | O=C1CC2OCC=C3CN4CCC56c7cc([N+](=O)[O-])ccc7N1C5C2C3CC46 (centres unmarked) | -22.4
34 | CCN(C(=O)C(C)OC(=O)CCCNC(=O)c1ccc(Cl)cc1)c1ccccc1 (centres unmarked) | -25.1
35 | COc1cc(CCC(C)NCc2ccccc2)ccc1O (centres unmarked) | -3.87
36 | Clc1ccc2nc(C3CCN(Cc4nnnn4C4CCCCC4)CC3)[nH]c2c1 | -59.2
37 | CCCCCCc1ccc(N2C[C@H](CCCCC)[C@@H](CC(=O)NCc3ccccc3)C2=O)cc1 | -1.8
38 | COc1cccc(-c2nnc(SCC(=O)OC(C)C)n2Cc2ccco2)c1 | -15.3
39 | CN(C)S(=O)(=O)c1cccc(COC(=O)c2ccc(Cl)cc2O)c1 | -7.36
40 | COc1ccc(S(=O)(=O)N2CCN(c3ccc4nnc(-c5ccccc5)n4n3)CC2)cc1 | -66.4
41 | CCN1CCN(c2ccc(S(=O)(=O)N3CCOCC3)cc2NC(=O)c2ccc(C)c(C)c2)CC1 | -40
42 | CC(=O)N/C(=C\c1ccc(C)o1)C(=O)NCc1ccccc1 | 21.8
43 | CC1(C)CC(=O)C=C(Nc2ccc3c(c2)OCCO3)C1 | 17.7
44 | Cn1c(Cc2cccs2)nnc1SC/C=C/c1ccccc1 | -0.882
